Most compounds without a hit are left out; they make up all but 3.8% or so of the library.
Mot1-301 SUMO = yeast Mot1-301 growth rescue at high temperature, primary screen, SUMOylation pathway inhibitor project, S. cerevisiae, ATP luminescence, 38.5C; S. cerevisiae Mot1-301 growth rescue; percent above DMSO median, 100 means doubled; growth rescue, % at 18.8 µM; actives 1% (n = 320,000);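 active = every valid replicate shows activation above 250% relative to neutral control wells; inactive = the rest, any valid replicate at or below 250%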
aDG glyco act = activators of alpha-DG glycosylation, primary screen, uHTS, Pro5-aDG cells, AlphaScreen. alpha-DG glycosylation AlphaScreen (IIH6); 0% Pro5, 100% B10-LARGE cell signal. activation, % at 10 µM. actives 0.22% (n = 360,000). AID 624168, 2012;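 active = activation of at least 8% versus controls, or a plate z-score of at least 8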;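 also: Pro5 are CHO cells carrying HIG-tagged alpha-DG that lacks glycosylation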
Cardio protect = cardioprotection against H2O2-induced cell death, primary screen, uHTS, H9c2 cells, ATPLite luminescence; actives 0.63% (n = 360,000); H9c2 cardiomyocytes, H2O2 injury protection, 2 h; AID 588492, 2011; protection from H2O2 cell death, % at 20 µM;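 active = compounds giving at least 50% protection of heart cells from peroxide-induced death in the single-dose screen, raw or plate-pattern-corrected value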
Yeast superoxide = reduction of superoxide in aged yeast, primary screen, HTS. superoxide response (% of plate mean), % at 10 µM. AID 2690, 2010. actives 0.18% (n = 330,000). S. cerevisiae aged cells, superoxide DHE fluorescence; hits give low values;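 active = superoxide response under a set limit, about three screen SD below normal, cut at about 65% in these data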;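 also: yeast aged for seven days with compound at 30 °C before DHE staining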
MPTP inh = mitochondrial permeability transition pore inhibitors, primary screen, biochemical, isolated mouse mitochondria, absorbance | Ca2+ swelling absorbance, 30 min | inhibition, % at 10 µM | actives 1.4% (n = 360,000);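 active = inhibition of 50% or more, scaled per plate between neutral and stimulator controls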
FAS TE block = FAS thioesterase domain inhibitors, primary screen, biochemical, fluorescence intensity, uHTS; Fatty acid synthase (Homo sapiens), P49327; recombinant FAS-TE, OMFH fluorogenic substrate, fluorescence endpoint; inhibition, % at 15 µM; actives 0.67% (n = 360,000);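 active = compounds whose normalised, plate-corrected inhibition of enzyme fluorescence in the single-dose primary screen is 50% or more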
Rh123 counter = fluorescence retest of MPTP screen hits in isolated mitochondria, single concentration | actives 78% (n = 5,000) | inhibition, % at 10 µM | shares compounds with MPTP inh | AID 624504, 2012 | membrane potential, Rhodamine 123 fluorescence; in the data active = inhibition above about 22%
MPTP swell DR = mitochondrial permeability transition pore inhibitors, dose response, biochemical, absorbance, uHTS hits. shares compounds with MPTP inh. isolated mitochondria swelling. IC50, µM. actives 58% (n = 780). AID 651561, 2012; in the data active = IC50 below about 20 µM
MPTP counter DR = fluorescent counter-screen in isolated mitochondria, dose response, counter-screen for MPTP inhibitor project, biochemical, fluorescence, uHTS hits | shares compounds with MPTP inh | isolated mitochondria counterscreen, fluorescence read-out | IC50, µM | actives 49% (n = 780) | AID 651564, 2012; in the data active = IC50 below about 80 µM
Each line names hits and unclear results; the compound was inactive in the other large screens (follow-up assays come after a bar, where shown); ! = not confirmed by another sample.

O=S(=O)(Nc1nc2ccccc2nc1Nc1cccc(S(=O)(=O)N2CCCCC2)c1)c1ccccc1	MPTP inh 55 | Rh123 counter 44
Cn1c(=O)c2[nH]c(CCCCCCCCc3nc4ccccc4[nH]3)nc2n(C)c1=O	MPTP inh 101.9 (no result: Mot1-301 SUMO, Yeast superoxide) | Rh123 counter 93.8
N=c1n(CC(=O)c2ccc([N+](=O)[O-])cc2)c2ccccc2n1Cc1ccc(Cl)cc1	MPTP inh 88.1 | Rh123 counter inactive
COc1ccc(NC(=S)Nc2ccc3snnc3c2)cc1	MPTP inh 73.3 | Rh123 counter 78.5
O=C(CC1NCCc2ccccc21)Nc1ccccc1 (stereo not given)	none
COc1cc(/C=N\NC(=O)c2ccccc2F)ccc1Oc1ccc([N+](=O)[O-])cn1	none
CC(C)(C)OC(=O)NCCCC[C@H](NC(=O)c1[nH]cnc1C(=O)Nc1ccc(CNC(=O)OC(C)(C)C)cc1)C(=O)OC(C)(C)C	none (no result: aDG glyco act, Cardio protect, MPTP inh, FAS TE block)
O=C1/C(=C\c2cccc(O)c2O)SC(=S)N1Cc1ccccc1	MPTP inh 91.6 | Rh123 counter 45.8
O=C(Nc1cccc(Cl)c1)N(CCN1CCOCC1)Cc1ccccc1F	MPTP inh 79 | Rh123 counter 77
O=C(CCc1ccccc1)Nc1cc(Cl)ccc1O	MPTP inh 67.9 | Rh123 counter 81.1
CCCCCCCCCCCCCCCCn1cc[n+](C)c1	MPTP inh 58 | Rh123 counter 99
CCCCNC(=S)Nc1ccc(Oc2ccccc2)cc1	MPTP inh 76.0 | Rh123 counter 91.4
O=C(Nc1ccncc1)Nc1ccc(Cl)cc1Cl	MPTP inh 51 | Rh123 counter 104
O=C(N/N=C\c1ccccc1)c1cccc(C(=O)N/N=C\c2ccccc2)n1	none
O=C(N/N=C/c1ccccn1)c1cc([N+](=O)[O-])cc([N+](=O)[O-])c1	none
O[C@H]1CN(CC2CCCCC2)[C@@H](c2ccc(Cl)cc2)C[C@@H]1n1cc(-c2ccc(F)cc2)nn1	none (no result: Mot1-301 SUMO, Yeast superoxide)
COc1ccc(Nc2nc(N3CCCC3)nc(N3CCCC3)n2)c(OC)c1	none (no result: Mot1-301 SUMO)
CCCCCCCCCCn1ccc(=N)cc1	MPTP inh 65 | Rh123 counter 90
C[C@H]1CN(S(=O)C(C)(C)C)[C@@H](CCO)/C1=C\CCO (stereo not given in full)	none (no result: Mot1-301 SUMO, Yeast superoxide)
O=C(O)C1CC=CCC1C(=O)N1CCN(c2nc(-c3ccccc3)c3ccccc3n2)CC1 (stereo not given)	MPTP inh 82.6 | Rh123 counter inactive | MPTP swell DR 10.3 | MPTP counter DR inactive
CC(=O)C(c1ccccc1)C(c1ccccc1)C(C)[N+](=O)[O-] (stereo not given)	none
Cc1nnc(NC(=O)c2nn(CC(C)C)c(=O)c3ccccc23)s1	none
O=C(Nc1nnc(SCc2ccccc2)s1)c1cccc([N+](=O)[O-])c1	MPTP inh 71 | Rh123 counter 83
N#C/C(=C(/O)C(Cl)(Cl)Cl)c1nc2ccccc2[nH]1	MPTP inh 76 | Rh123 counter 81
CCCCNc1c(-c2ccc(OC)c(SC(C)CC)c2)nc2ccc(Cl)cn12 (stereo not given)	none
COc1ccc2ccc(OCC(=O)NCC3CCCO3)cc2c1 (stereo not given)	none (no result: Mot1-301 SUMO, Yeast superoxide)
COc1ccc(OC)c(C(=O)COC(=O)c2cc(C)oc2C)c1	MPTP inh 60.0 | Rh123 counter inactive | MPTP swell DR 10.2 | MPTP counter DR inactive
COC(=O)c1[nH]c2ccccc2c1NC(=O)CN1CCCCCC1	none
Cc1cc(OCC(=O)Nc2ccncc2)cc(C)c1Br	MPTP inh 91.4 (no result: Mot1-301 SUMO) | Rh123 counter 96.8
O=C(COc1ccc(Cl)cc1)Nc1ncc([N+](=O)[O-])s1	MPTP inh 95.0 (no result: Mot1-301 SUMO, Yeast superoxide) | Rh123 counter 103.0
COc1ccc(OC)c2sc(N(CCCN(C)C)C(=O)CCS(=O)(=O)c3ccccc3)nc12	none
C=CCc1c(C)nc(-c2ccccc2)nc1Nc1ccccc1O	MPTP inh 59.5 | Rh123 counter 63.2
O=C(Nc1cc(Cl)ccc1O)c1snnc1-c1ccccc1	MPTP inh 94.0 | Rh123 counter 91.1
CC(=O)Nc1ccc(NC(=O)COC(=O)[C@@H]2CCCN2C(=O)c2cccs2)cc1	none
Cc1ccc(NC(=O)CSc2ncnc3ccccc23)cc1S(=O)(=O)N1CCCCCC1	MPTP inh 62.1 | Rh123 counter 81.0
Cc1sc2ncnc(N3CCC(C(=O)NNC(=O)COc4ccccc4Cl)CC3)c2c1C	none
O=C(NNS(=O)(=O)c1ccc([N+](=O)[O-])cc1)c1ccncc1	none
O=c1cc(C(F)(F)F)[nH]c2c(C(F)(F)F)cccc12	MPTP inh 63.6 | Rh123 counter 97.7
Cn1c(=O)n(CCOc2ccccc2Cl)c2ccccc21	none
COc1ccc(COC(=O)c2cccc(S(=O)(=O)N3CCN(C(C)=O)CC3)c2)cc1F	MPTP inh 55.7 | Rh123 counter 45.3
COc1ccc(S(=O)(=O)N2CCCCCC2)cc1C(=O)N(C)Cc1ccccc1F	none
Cc1cccc(C)c1NC(=O)Nc1cccs1	none
CCNC(=S)Nc1ccc(Cl)c(C(F)(F)F)c1	MPTP inh 90.6 | Rh123 counter 95.0
COc1n[nH]c(C(=O)Nc2nc3ccccc3s2)c1[N+](=O)[O-]	none
COc1cc(/C=N/NC(=O)C2c3ccccc3Oc3ccccc32)ccc1O	MPTP inh 83.4 | Rh123 counter inactive | MPTP swell DR 15.8 | MPTP counter DR inactive
CSc1nsc2nc(=O)c(/C=C3\C=Nc4ccccc43)c(N)n12	none
